Experimental data from the supplement of paper PMC11732987, “Enantioselective OTUD7B fragment discovery through chemoproteomics screening and high-throughput optimisation” (Communications Chemistry, 2025).

What was measured:
Test in all cases: log2 ratio of Biotin-Ahx-Ub-VS probe labelling (fragment/DMSO); higher = less target engagement (more negative = stronger competition), active = hit call of the paper (q ≤ 0.05, log2 ratio ≤ -1)
Details in all cases: compound concentration: 200 uM; treatment time: 3 h
USP42 = biological target: T1, USP42 (UniProt Q9H9J4)
T1 sequence (whole entry): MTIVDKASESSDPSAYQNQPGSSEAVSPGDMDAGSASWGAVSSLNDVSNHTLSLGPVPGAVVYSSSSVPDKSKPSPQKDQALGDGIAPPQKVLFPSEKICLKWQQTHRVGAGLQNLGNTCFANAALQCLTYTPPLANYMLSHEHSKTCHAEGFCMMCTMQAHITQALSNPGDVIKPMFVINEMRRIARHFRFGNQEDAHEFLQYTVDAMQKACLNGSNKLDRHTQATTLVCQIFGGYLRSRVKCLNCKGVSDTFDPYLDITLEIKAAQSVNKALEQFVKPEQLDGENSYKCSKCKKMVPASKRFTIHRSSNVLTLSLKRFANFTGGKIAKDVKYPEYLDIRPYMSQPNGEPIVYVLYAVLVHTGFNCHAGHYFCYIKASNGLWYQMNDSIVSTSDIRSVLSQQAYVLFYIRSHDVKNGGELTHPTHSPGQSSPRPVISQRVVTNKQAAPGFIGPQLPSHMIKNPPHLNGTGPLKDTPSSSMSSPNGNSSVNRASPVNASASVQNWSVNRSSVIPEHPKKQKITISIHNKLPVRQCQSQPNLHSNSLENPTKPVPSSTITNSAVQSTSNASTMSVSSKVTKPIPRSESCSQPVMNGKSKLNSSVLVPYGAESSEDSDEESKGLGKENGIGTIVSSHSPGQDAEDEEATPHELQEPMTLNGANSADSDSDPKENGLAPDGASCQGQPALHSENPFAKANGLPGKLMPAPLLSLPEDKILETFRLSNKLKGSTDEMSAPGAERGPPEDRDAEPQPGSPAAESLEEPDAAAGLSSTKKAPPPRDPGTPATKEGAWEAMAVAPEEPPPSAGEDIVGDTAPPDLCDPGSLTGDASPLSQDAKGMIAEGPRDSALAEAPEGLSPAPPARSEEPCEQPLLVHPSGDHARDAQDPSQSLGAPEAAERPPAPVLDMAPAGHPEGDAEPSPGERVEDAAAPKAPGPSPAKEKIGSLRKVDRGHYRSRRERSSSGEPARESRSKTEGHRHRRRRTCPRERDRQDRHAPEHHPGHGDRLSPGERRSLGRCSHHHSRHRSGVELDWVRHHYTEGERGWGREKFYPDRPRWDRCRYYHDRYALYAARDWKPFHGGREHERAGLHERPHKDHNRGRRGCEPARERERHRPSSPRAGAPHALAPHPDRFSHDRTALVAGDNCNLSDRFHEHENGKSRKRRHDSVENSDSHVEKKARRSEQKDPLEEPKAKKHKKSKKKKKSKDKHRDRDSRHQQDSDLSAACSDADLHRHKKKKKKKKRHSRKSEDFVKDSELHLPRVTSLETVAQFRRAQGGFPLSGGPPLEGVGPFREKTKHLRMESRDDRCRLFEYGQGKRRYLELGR
How it was run: (§1)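 Global-median-normalised Spectronaut label-free quantities were compared by unpaired t-test, and values are average log2 ratios of fragment over vehicle. Only proteins with ≥2 unique peptides were used. HEK293T lysate (495 µg per sample) was treated in triplicate with fragment at 200 µM or vehicle for 3 h and then with Biotin-Ahx-Ub-VS at 0.5 µM final for 1 h. Labelled DUBs were then NeutrAvidin-enriched, digested with LysC and trypsin, and run by diaPASEF LC-MS/MS.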

USP46 = USP46 (UniProt P62068)
How it was run: as §1

USP47 = biological target: T2, USP47 (UniProt Q96K76)
T2 sequence (whole entry): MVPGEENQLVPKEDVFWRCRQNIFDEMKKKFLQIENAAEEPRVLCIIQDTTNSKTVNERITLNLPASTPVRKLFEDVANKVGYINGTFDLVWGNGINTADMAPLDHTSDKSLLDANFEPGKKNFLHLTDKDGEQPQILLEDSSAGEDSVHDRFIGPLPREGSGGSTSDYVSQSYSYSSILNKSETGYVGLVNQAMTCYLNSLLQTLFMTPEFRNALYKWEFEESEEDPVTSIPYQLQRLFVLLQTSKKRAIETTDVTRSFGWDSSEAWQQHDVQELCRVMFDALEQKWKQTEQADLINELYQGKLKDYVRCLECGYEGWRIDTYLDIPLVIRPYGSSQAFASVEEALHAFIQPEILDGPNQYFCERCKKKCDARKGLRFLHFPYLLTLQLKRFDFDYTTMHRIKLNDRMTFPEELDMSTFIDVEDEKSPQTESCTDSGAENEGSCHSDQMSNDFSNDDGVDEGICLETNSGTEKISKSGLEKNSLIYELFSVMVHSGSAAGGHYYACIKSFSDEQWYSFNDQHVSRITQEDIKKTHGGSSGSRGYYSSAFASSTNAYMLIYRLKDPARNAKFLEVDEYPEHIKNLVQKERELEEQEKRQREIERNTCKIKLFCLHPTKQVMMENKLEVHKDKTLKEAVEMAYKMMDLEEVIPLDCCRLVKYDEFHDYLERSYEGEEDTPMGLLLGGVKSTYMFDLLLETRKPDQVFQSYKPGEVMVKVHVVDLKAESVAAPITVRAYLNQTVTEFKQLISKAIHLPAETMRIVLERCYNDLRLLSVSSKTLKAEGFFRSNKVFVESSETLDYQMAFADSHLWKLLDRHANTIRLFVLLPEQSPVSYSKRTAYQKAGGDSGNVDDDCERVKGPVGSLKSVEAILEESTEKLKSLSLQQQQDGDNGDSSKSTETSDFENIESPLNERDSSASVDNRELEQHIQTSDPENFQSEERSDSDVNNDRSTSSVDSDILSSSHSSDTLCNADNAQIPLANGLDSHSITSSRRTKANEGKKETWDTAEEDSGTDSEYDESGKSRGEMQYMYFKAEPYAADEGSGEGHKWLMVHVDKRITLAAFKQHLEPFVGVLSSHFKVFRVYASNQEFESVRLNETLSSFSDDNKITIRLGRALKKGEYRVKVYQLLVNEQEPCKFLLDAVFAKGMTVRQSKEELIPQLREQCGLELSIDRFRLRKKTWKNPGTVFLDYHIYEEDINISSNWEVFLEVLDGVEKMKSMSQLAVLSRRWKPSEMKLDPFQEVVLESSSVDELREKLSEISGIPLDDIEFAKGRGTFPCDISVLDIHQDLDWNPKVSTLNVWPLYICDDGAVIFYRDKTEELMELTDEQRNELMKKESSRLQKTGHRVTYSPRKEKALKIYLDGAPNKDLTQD
How it was run: as §1

USP48 = biological target: T3, USP48 (UniProt Q86UV5)
T3 sequence (whole entry): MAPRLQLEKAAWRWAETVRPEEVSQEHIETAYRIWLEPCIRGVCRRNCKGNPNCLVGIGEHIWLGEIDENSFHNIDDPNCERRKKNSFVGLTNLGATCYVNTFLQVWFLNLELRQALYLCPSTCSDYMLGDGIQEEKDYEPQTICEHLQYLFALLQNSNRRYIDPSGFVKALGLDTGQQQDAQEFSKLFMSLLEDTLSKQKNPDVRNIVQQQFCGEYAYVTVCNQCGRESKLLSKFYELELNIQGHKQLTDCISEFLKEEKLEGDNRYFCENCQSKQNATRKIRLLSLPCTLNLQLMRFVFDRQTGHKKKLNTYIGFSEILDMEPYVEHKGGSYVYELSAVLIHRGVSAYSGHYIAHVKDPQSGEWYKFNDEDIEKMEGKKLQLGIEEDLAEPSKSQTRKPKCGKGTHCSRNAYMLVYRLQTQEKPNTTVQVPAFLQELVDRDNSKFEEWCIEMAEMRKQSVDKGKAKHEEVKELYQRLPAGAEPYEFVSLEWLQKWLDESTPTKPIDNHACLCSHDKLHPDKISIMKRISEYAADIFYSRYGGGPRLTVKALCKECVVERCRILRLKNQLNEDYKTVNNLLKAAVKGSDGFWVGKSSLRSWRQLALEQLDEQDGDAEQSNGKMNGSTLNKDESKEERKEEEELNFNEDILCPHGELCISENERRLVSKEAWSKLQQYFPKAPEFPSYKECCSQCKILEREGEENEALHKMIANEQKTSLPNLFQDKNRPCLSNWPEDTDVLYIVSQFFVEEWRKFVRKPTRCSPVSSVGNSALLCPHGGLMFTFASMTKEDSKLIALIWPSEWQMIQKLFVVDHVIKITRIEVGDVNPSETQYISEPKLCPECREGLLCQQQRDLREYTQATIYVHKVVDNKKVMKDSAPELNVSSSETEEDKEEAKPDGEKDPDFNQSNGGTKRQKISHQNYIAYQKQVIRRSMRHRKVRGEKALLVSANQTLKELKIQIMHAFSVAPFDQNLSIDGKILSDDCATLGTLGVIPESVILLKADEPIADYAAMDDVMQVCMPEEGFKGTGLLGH
How it was run: as §1

USP5 = biological target: T4, USP5 (UniProt P45974)
T4 sequence (whole entry): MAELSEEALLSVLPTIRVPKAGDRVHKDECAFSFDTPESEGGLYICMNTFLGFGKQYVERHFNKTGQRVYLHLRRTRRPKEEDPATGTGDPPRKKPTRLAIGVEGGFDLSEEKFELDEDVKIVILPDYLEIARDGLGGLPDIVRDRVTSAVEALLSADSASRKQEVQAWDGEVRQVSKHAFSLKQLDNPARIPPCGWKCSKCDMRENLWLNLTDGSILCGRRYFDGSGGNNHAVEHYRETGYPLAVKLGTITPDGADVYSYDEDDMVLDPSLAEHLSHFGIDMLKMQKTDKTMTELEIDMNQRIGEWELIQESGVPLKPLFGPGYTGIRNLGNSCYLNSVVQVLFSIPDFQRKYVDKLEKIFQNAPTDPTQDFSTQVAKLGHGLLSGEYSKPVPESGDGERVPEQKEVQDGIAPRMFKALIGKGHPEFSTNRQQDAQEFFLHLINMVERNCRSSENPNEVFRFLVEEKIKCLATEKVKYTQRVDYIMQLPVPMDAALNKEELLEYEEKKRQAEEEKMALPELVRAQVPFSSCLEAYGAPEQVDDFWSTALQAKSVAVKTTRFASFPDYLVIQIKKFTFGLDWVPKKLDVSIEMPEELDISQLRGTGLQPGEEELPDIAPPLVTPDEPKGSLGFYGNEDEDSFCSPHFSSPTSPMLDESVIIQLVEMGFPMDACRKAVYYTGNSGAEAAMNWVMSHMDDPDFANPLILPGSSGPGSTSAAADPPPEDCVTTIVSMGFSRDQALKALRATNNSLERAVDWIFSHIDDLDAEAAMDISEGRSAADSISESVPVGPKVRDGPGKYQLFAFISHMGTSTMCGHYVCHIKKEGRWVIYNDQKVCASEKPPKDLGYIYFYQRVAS
How it was run: as §1

USP54 = USP54 (UniProt Q70EL1)
How it was run: as §1

USP7 = USP7 (UniProt Q93009)
How it was run: as §1

USP8 = biological target: T5, USP8 (UniProt P40818)
T5 sequence (whole entry): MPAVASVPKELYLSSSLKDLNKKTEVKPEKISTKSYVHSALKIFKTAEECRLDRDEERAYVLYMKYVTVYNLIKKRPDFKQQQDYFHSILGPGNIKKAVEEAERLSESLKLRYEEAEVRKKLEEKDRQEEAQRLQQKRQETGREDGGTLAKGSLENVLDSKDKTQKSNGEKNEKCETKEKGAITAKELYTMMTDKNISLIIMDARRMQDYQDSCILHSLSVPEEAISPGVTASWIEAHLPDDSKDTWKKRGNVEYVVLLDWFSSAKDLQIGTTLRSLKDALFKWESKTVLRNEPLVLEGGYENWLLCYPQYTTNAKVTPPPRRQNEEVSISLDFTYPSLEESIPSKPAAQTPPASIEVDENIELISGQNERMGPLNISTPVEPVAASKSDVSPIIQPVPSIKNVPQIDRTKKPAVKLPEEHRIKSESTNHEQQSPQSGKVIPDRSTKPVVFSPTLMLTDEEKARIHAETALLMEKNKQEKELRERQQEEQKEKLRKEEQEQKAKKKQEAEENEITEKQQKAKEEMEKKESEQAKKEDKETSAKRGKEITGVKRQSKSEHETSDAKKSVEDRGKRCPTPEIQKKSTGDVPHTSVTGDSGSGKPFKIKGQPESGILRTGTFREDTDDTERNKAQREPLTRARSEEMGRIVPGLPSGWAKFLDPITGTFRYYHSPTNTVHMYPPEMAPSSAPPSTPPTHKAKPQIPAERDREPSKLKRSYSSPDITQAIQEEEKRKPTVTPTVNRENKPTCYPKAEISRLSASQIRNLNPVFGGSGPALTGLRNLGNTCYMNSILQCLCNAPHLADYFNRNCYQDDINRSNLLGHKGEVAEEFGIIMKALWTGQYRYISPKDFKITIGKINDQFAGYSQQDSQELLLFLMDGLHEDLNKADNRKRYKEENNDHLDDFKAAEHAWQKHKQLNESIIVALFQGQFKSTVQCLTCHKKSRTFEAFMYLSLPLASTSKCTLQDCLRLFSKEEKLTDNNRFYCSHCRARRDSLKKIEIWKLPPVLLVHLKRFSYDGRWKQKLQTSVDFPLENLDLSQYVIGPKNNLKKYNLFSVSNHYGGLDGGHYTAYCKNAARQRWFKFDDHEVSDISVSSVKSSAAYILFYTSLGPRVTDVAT
How it was run: as §1

USP9X = USP9X (UniProt Q93008)
How it was run: as §1

UniProt O00487 = biological target: UniProt O00487
How it was run: as §1

Measured: log2 ratio of Biotin-Ahx-Ub-VS probe labelling

USP9X, sequence (Q93008 whole entry): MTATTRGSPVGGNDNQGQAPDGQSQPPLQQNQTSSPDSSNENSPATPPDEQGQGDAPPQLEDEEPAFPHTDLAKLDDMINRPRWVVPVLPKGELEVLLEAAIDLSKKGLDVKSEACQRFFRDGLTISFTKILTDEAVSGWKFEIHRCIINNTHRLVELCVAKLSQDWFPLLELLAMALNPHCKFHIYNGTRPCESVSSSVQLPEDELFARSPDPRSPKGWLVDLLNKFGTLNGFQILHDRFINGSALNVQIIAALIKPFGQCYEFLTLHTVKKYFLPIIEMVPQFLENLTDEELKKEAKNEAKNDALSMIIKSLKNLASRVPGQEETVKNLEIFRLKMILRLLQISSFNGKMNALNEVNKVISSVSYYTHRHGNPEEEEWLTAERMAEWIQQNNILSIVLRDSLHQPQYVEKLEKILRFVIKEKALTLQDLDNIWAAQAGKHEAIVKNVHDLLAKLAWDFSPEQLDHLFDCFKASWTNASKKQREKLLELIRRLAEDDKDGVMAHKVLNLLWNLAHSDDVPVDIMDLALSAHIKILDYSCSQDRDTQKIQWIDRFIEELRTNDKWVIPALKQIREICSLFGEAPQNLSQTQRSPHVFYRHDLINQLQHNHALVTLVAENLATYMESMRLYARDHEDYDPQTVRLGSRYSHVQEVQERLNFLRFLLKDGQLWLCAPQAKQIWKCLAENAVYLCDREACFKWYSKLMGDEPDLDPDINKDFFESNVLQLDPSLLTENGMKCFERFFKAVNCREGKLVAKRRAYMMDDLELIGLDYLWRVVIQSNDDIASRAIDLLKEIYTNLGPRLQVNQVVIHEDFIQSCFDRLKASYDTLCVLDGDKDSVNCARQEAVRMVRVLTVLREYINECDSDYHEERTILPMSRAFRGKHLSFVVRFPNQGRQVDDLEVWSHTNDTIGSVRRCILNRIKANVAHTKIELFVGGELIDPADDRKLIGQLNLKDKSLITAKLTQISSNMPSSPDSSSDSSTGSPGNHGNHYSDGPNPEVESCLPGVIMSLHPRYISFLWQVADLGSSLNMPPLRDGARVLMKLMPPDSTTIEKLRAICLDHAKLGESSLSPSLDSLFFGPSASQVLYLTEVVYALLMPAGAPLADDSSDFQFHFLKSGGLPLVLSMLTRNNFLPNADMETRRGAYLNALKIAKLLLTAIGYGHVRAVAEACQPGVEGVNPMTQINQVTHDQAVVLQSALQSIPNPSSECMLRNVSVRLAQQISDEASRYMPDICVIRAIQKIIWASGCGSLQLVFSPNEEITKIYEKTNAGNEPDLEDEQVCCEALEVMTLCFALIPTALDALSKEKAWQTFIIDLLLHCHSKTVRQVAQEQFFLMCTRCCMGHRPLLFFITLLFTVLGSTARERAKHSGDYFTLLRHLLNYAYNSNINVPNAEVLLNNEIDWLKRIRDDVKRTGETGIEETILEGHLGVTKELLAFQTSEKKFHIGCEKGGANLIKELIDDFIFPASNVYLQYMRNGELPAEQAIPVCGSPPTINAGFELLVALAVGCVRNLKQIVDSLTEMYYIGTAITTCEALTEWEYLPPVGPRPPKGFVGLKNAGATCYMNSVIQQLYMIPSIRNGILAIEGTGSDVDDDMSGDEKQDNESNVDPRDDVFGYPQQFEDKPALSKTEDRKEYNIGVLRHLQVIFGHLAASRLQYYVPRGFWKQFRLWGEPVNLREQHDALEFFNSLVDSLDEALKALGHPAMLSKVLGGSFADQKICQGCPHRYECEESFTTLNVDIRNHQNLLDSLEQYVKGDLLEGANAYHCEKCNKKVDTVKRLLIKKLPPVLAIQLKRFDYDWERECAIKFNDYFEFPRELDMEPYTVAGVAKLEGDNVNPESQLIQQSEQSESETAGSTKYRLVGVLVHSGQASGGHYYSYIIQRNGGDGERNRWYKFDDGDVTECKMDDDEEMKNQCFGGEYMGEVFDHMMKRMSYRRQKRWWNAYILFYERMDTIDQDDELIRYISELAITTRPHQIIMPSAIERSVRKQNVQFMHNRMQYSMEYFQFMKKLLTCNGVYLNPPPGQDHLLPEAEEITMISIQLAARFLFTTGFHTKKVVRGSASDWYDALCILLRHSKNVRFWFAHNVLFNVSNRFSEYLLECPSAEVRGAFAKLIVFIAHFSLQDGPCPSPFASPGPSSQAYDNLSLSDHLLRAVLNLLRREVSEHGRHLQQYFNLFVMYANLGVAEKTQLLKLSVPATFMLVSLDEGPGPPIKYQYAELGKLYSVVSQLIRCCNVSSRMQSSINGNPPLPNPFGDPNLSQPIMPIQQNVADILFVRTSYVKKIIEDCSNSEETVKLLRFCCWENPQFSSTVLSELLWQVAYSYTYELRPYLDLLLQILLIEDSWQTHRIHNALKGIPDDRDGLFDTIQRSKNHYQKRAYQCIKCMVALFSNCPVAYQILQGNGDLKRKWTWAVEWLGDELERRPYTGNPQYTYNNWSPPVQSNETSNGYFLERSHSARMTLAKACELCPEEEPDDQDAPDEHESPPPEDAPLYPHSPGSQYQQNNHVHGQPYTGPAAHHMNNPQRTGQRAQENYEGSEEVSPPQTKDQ
UniProt O00487, sequence (O00487 whole entry): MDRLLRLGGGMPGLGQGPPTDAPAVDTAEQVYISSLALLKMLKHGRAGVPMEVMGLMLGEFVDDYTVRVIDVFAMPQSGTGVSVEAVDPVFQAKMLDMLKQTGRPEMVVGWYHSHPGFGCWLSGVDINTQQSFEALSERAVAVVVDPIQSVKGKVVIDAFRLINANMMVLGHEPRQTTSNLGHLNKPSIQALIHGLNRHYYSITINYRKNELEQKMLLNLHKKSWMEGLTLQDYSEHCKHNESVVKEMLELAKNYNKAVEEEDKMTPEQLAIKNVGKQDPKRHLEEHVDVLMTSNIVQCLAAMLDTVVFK
USP54, sequence (Q70EL1 whole entry): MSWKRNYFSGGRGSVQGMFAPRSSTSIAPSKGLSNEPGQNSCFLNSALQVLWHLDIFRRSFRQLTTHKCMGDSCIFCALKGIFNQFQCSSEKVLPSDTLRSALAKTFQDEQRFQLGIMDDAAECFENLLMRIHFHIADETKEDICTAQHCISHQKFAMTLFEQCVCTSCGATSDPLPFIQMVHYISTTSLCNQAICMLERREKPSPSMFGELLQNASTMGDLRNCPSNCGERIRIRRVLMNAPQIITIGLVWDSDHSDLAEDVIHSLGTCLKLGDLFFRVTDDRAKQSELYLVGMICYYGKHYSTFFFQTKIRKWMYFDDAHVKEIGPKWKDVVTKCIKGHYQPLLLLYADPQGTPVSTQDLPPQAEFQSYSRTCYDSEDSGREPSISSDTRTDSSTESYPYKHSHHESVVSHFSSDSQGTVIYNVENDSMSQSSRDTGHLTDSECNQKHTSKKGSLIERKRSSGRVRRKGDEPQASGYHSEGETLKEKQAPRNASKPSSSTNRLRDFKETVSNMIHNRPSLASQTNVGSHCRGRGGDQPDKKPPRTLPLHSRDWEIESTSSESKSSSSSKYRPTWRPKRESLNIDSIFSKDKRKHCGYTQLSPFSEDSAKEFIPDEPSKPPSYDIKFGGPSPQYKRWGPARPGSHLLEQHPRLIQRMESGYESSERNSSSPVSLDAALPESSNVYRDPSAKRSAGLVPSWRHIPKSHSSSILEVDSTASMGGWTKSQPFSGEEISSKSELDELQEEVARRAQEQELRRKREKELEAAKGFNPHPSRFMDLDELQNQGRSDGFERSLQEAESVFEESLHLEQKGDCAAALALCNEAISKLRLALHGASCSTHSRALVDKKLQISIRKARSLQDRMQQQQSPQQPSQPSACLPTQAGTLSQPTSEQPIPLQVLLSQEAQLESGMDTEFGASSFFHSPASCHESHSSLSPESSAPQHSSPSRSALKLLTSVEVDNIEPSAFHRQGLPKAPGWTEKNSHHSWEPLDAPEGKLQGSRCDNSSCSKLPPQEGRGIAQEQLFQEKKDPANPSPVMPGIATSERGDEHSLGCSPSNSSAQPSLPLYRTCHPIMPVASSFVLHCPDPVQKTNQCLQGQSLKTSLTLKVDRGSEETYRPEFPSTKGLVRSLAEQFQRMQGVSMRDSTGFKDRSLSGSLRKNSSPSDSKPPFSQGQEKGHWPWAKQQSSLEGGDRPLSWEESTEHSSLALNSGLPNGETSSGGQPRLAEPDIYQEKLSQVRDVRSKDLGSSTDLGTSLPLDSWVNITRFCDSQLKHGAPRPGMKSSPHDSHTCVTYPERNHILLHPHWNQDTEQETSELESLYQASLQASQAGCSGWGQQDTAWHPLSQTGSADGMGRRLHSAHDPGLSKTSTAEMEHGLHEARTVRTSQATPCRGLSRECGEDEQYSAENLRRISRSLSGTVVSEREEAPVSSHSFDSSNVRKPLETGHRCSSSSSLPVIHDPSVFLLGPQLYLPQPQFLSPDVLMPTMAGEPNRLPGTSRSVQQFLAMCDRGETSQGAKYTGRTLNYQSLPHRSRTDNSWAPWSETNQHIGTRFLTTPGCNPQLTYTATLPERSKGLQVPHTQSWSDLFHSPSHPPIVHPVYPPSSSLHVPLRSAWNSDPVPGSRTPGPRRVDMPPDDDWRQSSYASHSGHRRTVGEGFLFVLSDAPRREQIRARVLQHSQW
USP46, sequence (P62068 whole entry): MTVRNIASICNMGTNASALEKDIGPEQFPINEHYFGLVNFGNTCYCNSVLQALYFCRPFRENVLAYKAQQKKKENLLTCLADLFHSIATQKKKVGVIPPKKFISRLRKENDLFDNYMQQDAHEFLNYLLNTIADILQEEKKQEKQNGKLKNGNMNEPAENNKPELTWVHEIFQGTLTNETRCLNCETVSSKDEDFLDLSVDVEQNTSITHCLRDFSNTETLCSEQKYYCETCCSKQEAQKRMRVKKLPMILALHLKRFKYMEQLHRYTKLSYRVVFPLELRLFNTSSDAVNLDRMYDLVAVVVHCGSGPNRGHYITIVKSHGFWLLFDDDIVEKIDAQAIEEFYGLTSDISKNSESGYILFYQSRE

Cl.Cn1cnc2cc(CNC(=O)CCl)ccc21
inactive: USP42 0.00921 | USP46 -0.0392 | USP47 -0.0799 | USP48 0.192 | USP5 -0.445 | USP54 -0.109 | USP7 -0.083 | USP8 -0.103 | USP9X -0.0792 | UniProt O00487 -0.00543

Cc1nc(CC2CCN(C(=O)CCl)CC2)no1
inactive: USP42 0.631 | USP46 -0.332 | USP47 -0.726 | USP48 -0.576 | USP5 -0.492 | USP54 0.803 | USP7 -0.904 | USP8 -0.755 | USP9X -0.815 | UniProt O00487 -0.084

Cl.O=C(CCl)NC1(c2ncccn2)CCC1
inactive: USP42 0.259 | USP46 0.267 | USP47 -0.186 | USP48 -0.0959 | USP5 -0.174 | USP54 -0.292 | USP7 -0.0088 | USP8 -0.47 | USP9X 0.117 | UniProt O00487 0.0465

O=C(CCl)N1CCC(C(=O)N2CCCCCC2)CC1
inactive: USP42 0.671 | USP46 -0.142 | USP47 -0.239 | USP48 -0.0351 | USP5 0.0959 | USP54 0.452 | USP7 -0.714 | USP8 -0.0368 | USP9X -0.297 | UniProt O00487 -0.112
